Data as given in PubChem BioAssay AID652054 (National Center for Advancing Translational Sciences (NCATS), 2013).
The whole screen tested about 360,000 compounds, of which about 9,100 (2.5%) were called active. About 4% were inconclusive and are not listed. Cut-off read from the data, not from the text of the source: active = max response below about -50%; inconclusive = no clear call, values can overlap the other calls; inactive = above that. Only a selection was taken, and actives are over-represented in it overall.

Biological target: D(3) dopamine receptor (Homo sapiens) (UniProt P35462)
Sequence (P35462 whole entry, looked up): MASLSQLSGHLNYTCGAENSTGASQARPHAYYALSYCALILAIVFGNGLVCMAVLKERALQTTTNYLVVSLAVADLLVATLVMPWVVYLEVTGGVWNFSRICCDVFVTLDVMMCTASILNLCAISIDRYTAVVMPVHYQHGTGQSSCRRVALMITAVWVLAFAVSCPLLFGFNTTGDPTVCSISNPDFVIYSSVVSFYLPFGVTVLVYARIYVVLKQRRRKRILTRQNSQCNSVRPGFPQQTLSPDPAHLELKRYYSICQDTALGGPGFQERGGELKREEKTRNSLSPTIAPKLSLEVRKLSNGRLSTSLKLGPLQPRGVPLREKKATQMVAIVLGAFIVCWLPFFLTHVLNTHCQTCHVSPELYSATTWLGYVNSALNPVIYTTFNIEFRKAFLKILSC
Assay: qHTS of D3 Dopamine Receptor Antagonist: qHTS
Conditions: D3R cells, DiscoveRx beta-arrestin luminescence, antagonist mode; stronger effect = lower value
Method in brief: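 Cells expressing the human receptor were seeded at 1500 cells/well, incubated overnight at 37 degrees C in 5% CO2, then exposed to library compounds with dopamine controls for 90 minutes at 37 degrees C before luminescent detection.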
% is set by controls: 0 for no effect and ±100 for the full control effect.

Max response, negative = inhibition, active:
CCOC(=O)N(C)c1c(CC)nc2c(OCc3ccccc3C(=O)OC)cccn12 -50.7%
O=C(NCCCN1CCN(c2ccc(F)cc2)CC1)Nc1ccc([N+](=O)[O-])cc1 -118%
Cc1ccccc1CN1CCN(C(=O)c2cccc(F)c2)CC1 -63.6%
CCCN(CC1COc2ccccc2O1)C(=S)Nc1ccc(C)cc1 (centres undefined) -53.1%
S=C(Nc1ccc(Br)cc1)NC1CCN(Cc2ccccc2)CC1 -58.1%
O=C(Cn1cnc2c(nnn2-c2ccccc2)c1=O)N1CCC(Cc2ccccc2)CC1 -67.4%
CN(c1ccc(C(=O)NCc2ccccn2)cc1)S(C)(=O)=O -116%
CCOc1ccccc1C(=O)NC1CC2CCCC(C1)N2Cc1ccccc1 (centres undefined) -77.3%
CCC(O)C1CCN(Cc2cn(-c3ccc(OC)cc3)nc2-c2cccc(F)c2)CC1 (centres undefined) -73%
COc1ccc([C@H]2CC(=O)C=C(c3ccc(C)cc3)C2)cc1 -60.5%
N#Cc1nc(N)nc(N(c2ccccc2)c2ccccc2)n1 -74%
Cc1cc(=O)oc(C)c1C(=O)NC1CC(C)(C)NC(C)(C)C1 -75.7%
O=C(CCCN1CCc2[nH]c3ccc(F)cc3c2C1)c1ccc(F)cc1 -89.2%
O=[N+]([O-])c1ccc(N=NNc2ccc([N+](=O)[O-])cc2)cc1 -50.6%
Cc1cc(N/N=C\c2ccc(Br)cc2)nc(-n2nc(C)cc2C)n1 -54.3%
Cc1cccc(CS(=O)(=O)c2ncc(Cl)c(C(=O)Nc3ccc(F)cc3)n2)c1 -105%
COc1ccccc1CN1CCN(C(c2ccccc2)c2ccccc2)CC1 -95.1%
O=C(NCCc1c[nH]c2ccccc12)C1CCN(Cc2ccc(Br)cc2)CC1 -82.8%

Max response, negative = inhibition, inactive:
Cc1ccccc1S(=O)(=O)NC(=O)C1(C)CCN1C(=O)Cc1ccc(Cl)cc1Cl (centres undefined) -7.52%
CCCNC(=O)C[C@@H]1CC[C@@H]2[C@H](COC[C@H](O)CN2C(=O)c2cc(Cl)cc(Cl)c2)O1 13.7%
CCNC(=O)C1(C)CCN(Cc2ccc(C(=O)OCC)o2)C1 (centres undefined) -10.7%
CC(NC(=O)c1cccc(S(=O)(=O)N2CCc3ccccc3C2)c1)c1ccco1 (centres undefined) 4.52%
C[C@H](CO)N1C[C@H](C)[C@H](CN(C)C(=O)c2ccncc2)OCc2ccccc2-c2c(n(C)c3ccccc23)C1=O -9.27%
Cc1ccsc1/C=N/n1c(=S)[nH]nc(C)c1=O -20.9%
Cc1ccc(NC(=O)CCC(=O)N/N=C/c2ccco2)c(C)c1 16.8%
Cc1ccc(C)c(OCC(=O)NNC(=O)C2CCC2)c1 1.58%
COc1ccc(NC2CCCN(C(=O)c3ccccc3-c3ncc[nH]3)C2)cc1 (centres undefined) -2.79%
Cc1ccc(S(=O)(=O)N2CC[C@H]3[C@@H](C2)C(=O)C[C@@H](c2ccccc2)N3S(=O)(=O)c2ccc(C)cc2)cc1 -19.4%
CCOC(=O)c1ccc2[nH]c(C)c(CN3CCN(C)CC3)c(=O)c2c1 0%
O=C(c1ccccc1)N1CCN(c2cc(-c3ccccc3)nc3cc(-c4cccc(Cl)c4)nn23)CC1 14.3%
CC1CCCC(C)N1C(=O)COC(=O)c1ccccc1C(=O)c1ccccc1 (centres undefined) -17.2%
Cc1cccc(N(C)C(=O)c2cc3c(=O)[nH]c4ccc(C)cc4c3s2)c1 -15.8%
Cc1nccn1-c1ccc(NC(=O)[C@H]2O[C@@H](n3ccc(=O)[nH]c3=O)[C@H](O)[C@@H]2O)cc1 23.4%
CCOC(=O)C1(C)CCCN(C(=O)c2ccc(N(C)C)cc2)C1 (centres undefined) 3.97%
O=C(Nc1ccc(F)cc1)C(CCc1ccccc1)N1CCN(CC(=O)N2CCCC2)CC1 (centres undefined) -21.4%
C=CCNC(=S)N1CCc2[nH]c3ccccc3c2C1 -14.7%
O=C1CC2(CCCC2)Oc2ccc(Cl)cc21 0%
COCCNc1ncnc2c1ncn2[C@H]1CN(CCN2CCOCC2)C[C@@H](CO)O1 -14.7%
CC(CNc1ccc([N+](=O)[O-])cc1)NC(=O)c1ccccc1Br (centres undefined) 3.2%
C=CCOc1cccc(C2C(C(=O)c3ccc(C)o3)=C(O)C(=O)N2CCN2CCOCC2)c1 (centres undefined) 0.324%
COc1ccc(NC(=O)COC(=O)C2COc3ccccc3O2)cc1 (centres undefined) -20.1%
Cc1cccc(C)c1-n1nnnc1C1(C)CCC(=O)N1CCOc1ccccc1 (centres undefined) 8.1%
O=C(CN1CCN(Cc2ccccc2)CC1)NC(c1ccccc1)c1ccccc1 -9.3%
COc1ccc(C(CC(=O)N2CCN(c3ccccc3)CC2)c2c(O)cc(OC)cc2OC)cc1 (centres undefined) 8.17%
O=C1Nc2ccccc2-n2nnnc2C1N1CCN(c2cccc(C(F)(F)F)n2)CC1 (centres undefined) 11.4%
CC(C)Oc1ccc(CN2CCC2(C)C(=O)NCc2ccc(C(F)(F)F)cc2)cc1 (centres undefined) 30.5%
Fc1ccc(Cn2nnnc2C(c2cccs2)N2CCCCCC2)cc1 (centres undefined) 10.3%
Cc1ccc(S(=O)(=O)N2CCC(=O)N([C@H](COCc3ccccc3)C(C)C)CC2)cc1 8.56%
O=C(NCc1nnnn1-c1ccc(Cl)cc1)c1ccc2c(c1)OCO2 -11.2%
CC(C)(C)C(=O)c1c(N)[nH]c(C(=O)c2ccccc2)c1-c1ccc(F)cc1 4.8%
OCCC#Cc1ccc(CN2CCN(Cc3ccsc3)C(CCO)C2)cc1 (centres undefined) -22.9%
CCN(CC)CCn1c2c(c(SCC(=O)Nc3nc4ccccc4s3)nc1=O)CCCC2 -4.31%
CC(C)(C)OC(=O)N1CCN(C(=O)c2[nH]c(C(F)(F)F)nc2-c2ccccc2)CC1 11.8%
C[C@H](NS(=O)(=O)c1ccc(Cl)cc1)C(=O)OCC(=O)N1CCOCC1 -16.5%
CCN(C(=O)Nc1cccc2ccccc12)c1ccccc1 -20.4%
COc1cccc(OCC(=O)NNC(=O)c2cnccn2)c1 -0.611%
CCOC(=O)[C@]12CCC=C1N(Cc1cccc3ccccc13)C(=O)[C@H](CC(=O)NCc1cccc(C(F)(F)F)c1)C2 7.1%
O=C(CO/N=C/c1ccccc1OC(F)F)NC1CCCC1 8.59%
Cc1ccc(-c2nnc(CN3CCN(C)CC3)o2)cc1 0%
CCc1cccc(CC)c1N1C(=O)CC(Sc2ccccc2N)C1=O (centres undefined) -0.919%
COc1ccc(-n2cc(CN(C)Cc3n[nH]c(=O)[nH]3)c(-c3cccc(F)c3)n2)cc1 0.876%
CCCCNC(=O)C[C@@H]1C[C@@]2(C(=O)OCC)CCC=C2N(Cc2ccco2)C1=O -17.5%
COc1ccccc1C(=O)Nc1ccc(NC(=O)c2ccco2)c(C)c1 2.58%
Cn1c(C(=O)N2CCC(C(N)=O)CC2)cc2c(=O)n(C)c3ccccc3c21 0%
Cc1ccccc1-c1n[nH]c(=S)n1/N=C/c1ccc(-c2ccccc2Br)o1 -16.9%
Cc1cc(Br)ccc1NC(=O)CCCOc1cc(=O)n(C)c2ccccc12 -20.6%
O=C(NC(=O)c1ccccc1)Nc1ccccc1O -13.1%
CCOC(=O)N1CCN(CCC(=O)Nc2ccccc2)CC1 -15.4%
COc1ccc(OC)c(C(c2nnnn2C(C)(C)C)N2CCc3ccccc3C2)c1 (centres undefined) -1.6%
CC(=O)c1ccc(-c2cnc3c(NC=O)cc(-c4cccc(NS(C)(=O)=O)c4)cn23)cc1 127%
Fc1ccccc1OCCCCn1cncn1 2.5%
O=CN1CCN(C2CC(=O)N(c3ccc4c(c3)OCO4)C2=O)CC1 (centres undefined) -17.5%
Cc1nnc(SCCCn2c(N3CCCCC3)nc3c2c(=O)[nH]c(=O)n3C)s1 17.6%
CCOCCCNCc1ccc(OCc2ccc(F)cc2)c(OC)c1 13.1%
CCOc1ccc(CCN2C(=O)c3cccnc3C2=O)cc1OCC -22%
O=C(c1cc(S(=O)(=O)N2CCOCC2)ccc1Cl)N1CCOCC1 -16%
COc1cccc(CC2(CO)CCCN(CC3=Cc4cc(OC)ccc4OC3)C2)c1 (centres undefined) -6.63%
O=C(NC(=S)N1CCc2ccccc21)c1ccco1 -1.16%
CN[C@H]1C[C@H]2c3cc(Oc4ccccc4C)ccc3CCN2C(=O)[C@H]1[C@H](C)O 23.3%
CCCCc1c(-c2ccc(Cl)cc2)ncn1CCc1ccccc1OC 71.4%
O=C(CN1CCN(C(=O)c2ccco2)CC1)Nc1ccc2c(c1)OCO2 -5.37%
CCN(CC)c1ccc([N+](=O)[O-])cc1C(=O)O 9.06%
CC(=O)Nc1ccc(C=Cc2ccc([N+](=O)[O-])cc2)cc1 -0.898%
CC(C=Cc1ccccc1)=NNS(=O)(=O)c1ccc([N+](=O)[O-])cc1 -22%
O=C(C(c1ccccc1)c1ccccc1)N1CCN(CC(O)COc2ccccc2)CC1 (centres undefined) -23.3%
COc1cc(CC(=O)NCc2cccs2)cc(OC)c1OC -6.25%
COCCNC(=O)c1cc2c(Br)ccc(Br)c2nc1N -12.2%
C[C@H]1CN([C@@H](C)CO)S(=O)(=O)c2ccc(Br)cc2O[C@H]1CN(C)C(=O)c1cnccn1 -8.27%
CCOc1ccc(CNC(=O)CCC(=O)N2CCSc3ccccc32)cc1 10.8%
